High-throughput results: PubChem BioAssay, Broad Institute
Not all results are given here.
aSyn 5UTR act – Activators via SNCA 5'UTR binding, MLPCN | alpha-synuclein 5'UTR reporter, activators screen | activity score, % (tested at 7.5 µM), hits read low | 7.1% of 300,000 active; in the data active = activity score below about -60%
* marks the source's active call; other numbers are inactive results.

SMILES	aSyn 5UTR act
CCCCN(CCCC)C(=S)N/N=C/c1c(C)[nH]n(-c2ccccc2)c1=O	93
O=C(Cc1ccccc1)Nc1nnc(-c2cccs2)s1	-142*
Cc1ccc(C(=O)c2coc3ccc(O)cc23)cc1	-64*
COc1ccc(OCc2cc(C(=O)O)c(C)o2)cc1	-93*
CCOC(=O)c1cnc(SCc2cccc(C)c2)nc1N	-89*
Cc1ccc(-c2onc3ccc(C4OCCO4)cc23)cc1	-100*
CC(=O)Nc1ccc(NC(=O)c2ccccc2S(=O)(=O)c2ccccc2[N+](=O)[O-])cc1	-81*
CC(C)c1nnc(NC(=O)c2cc3ccccc3o2)s1	-135*
Cn1nc(C(F)(F)F)cc1-c1ccc(S(N)(=O)=O)s1	-123*
CCOC(=O)c1c(C)[nH]c(N=Nc2ccc(OC)cc2)c1C	-249*
c1coc(CNc2nc(-c3ccncc3)cs2)c1	-92*
CCCCNC(=O)c1cc2ccccc2s1	-108*
Clc1cccc(Cl)c1Cn1nnc(N2CCCC2)n1	-64*
N#C/C(=C\c1c(Cl)cccc1Cl)c1nc2ccccc2[nH]1	-64*
Cc1ccc2nc(N(CCCN(C)C)C(=O)c3ccc(S(=O)(=O)N4CCc5ccccc5C4)cc3)sc2c1	88
CCOC(=O)CSc1nc2ccccc2c(=O)n1NC(=O)c1ccccc1	-66*
O=C(Oc1oc(-c2ccco2)nc1C=Nc1ccc(Cl)cc1)c1ccco1	-170*
Oc1ccc(Br)cc1/C=N/n1cnc2ccccc21	-262*
COC(=O)Cc1c(C)c2ccc(OCC(C)=O)c(C)c2oc1=O	-124*
Cc1cnc(NC(=O)CSc2nnc(-c3ccccc3)o2)s1	-139*
Nc1ccn([C@@H]2O[C@H](CO)[C@@H](O)C2O)c(=O)n1 (stereo partly drawn)	72
COc1cccc(C(=O)Nc2ccc(-c3nnc(-c4ccco4)o3)cc2)c1	-127*
CC(C)c1nc(C#N)c(NN)o1	-127*
CCOc1ccc(-c2cc(C(=O)NN)[nH]n2)cc1	-69*
O=C(NCc1ccco1)c1ccc(Oc2ccccc2)cc1	-87*
SMILES	aSyn 5UTR act
CCOc1ccc(-n2c(SCC(=O)Nc3ccc(Br)cc3)nc3n[nH]c(C)c3c2=N)cc1	82
CC1=NN(c2ccccc2)C(=O)/C1=C/c1c(O)n(-c2ccc(F)cc2)[nH]c1=O	-134*
Cc1cc2nc(/C(C#N)=C/c3ccncc3)[nH]c2cc1C	-62*
CN(C#N)c1nc(Cl)nc(Nc2cccc(Cl)c2)n1	-66*
O=C(Nc1cccc(F)c1)c1ccc(-c2ccccc2Cl)o1	-173*
O=[N+]([O-])c1ccc(-c2cn3ccccc3n2)cc1	-148*
C/C(=N\Nc1ccc(C(F)(F)F)cn1)c1ccncc1	-148*
Nc1ccc2nc(-c3cc(Cl)c(N)c(Cl)c3)[nH]c2c1	-279*
O=C(Nc1ccccc1Cl)c1ccc(-c2ccccn2)s1	-120*
O=C(Nc1cccs1)Nc1ccc(F)cc1F	-119*
CCc1cccc(NC(=O)c2sc3nc4n(c(=O)c3c2C)CCC4)c1	-137*
CC(C)c1ccc(Nc2nc(CC(=O)O)cs2)cc1	-77*
O=C(Nc1ccc(Cl)cc1Cl)c1cc2ccccc2o1	-110*
O=C(Nc1ccc2oc(-c3ccccc3F)nc2c1)c1ccc([N+](=O)[O-])o1	-142*
Cc1cc(C)c2cccc(NC(=S)NC(=O)c3ccccc3)c2n1	-76*
CNC(=S)N/N=C/c1ccc(C(C)C)cc1	-161*
COc1cc(C(=O)Nc2ccc3ccccc3c2)cc(OC)c1OC	88
CC(C)CCSc1nc(N2CCOCC2)c2c(c1C#N)CC(C)(C)OC2	58
S=c1[nH]c(-c2ccccc2)cn1/N=C/c1ccc(Br)cc1	-81*
CCOc1ccc(CN(C(=O)c2cc3ccccc3oc2=O)C2CCS(=O)(=O)C2)cc1 (stereo not drawn)	-78*
C=CCN1C(=O)/C(=C2/Sc3ccc(OC)cc3N2C)SC1=Nc1ccc(OC)cc1	-79*
Clc1ccc(-n2nnc(-c3nccs3)n2)cc1Cl	-92*
CCCc1nc2ccc(NC(C)=O)cc2c(=O)n1Cc1ccc(Cl)cc1	-137*
Cc1cccc(NC(=O)c2cccc(OC(=S)N3CCOCC3)c2)c1C	-66*
Cc1cc(C)cc(N(CC(=O)Nc2ccc(-c3nc4ccc(C)cc4s3)cc2)S(C)(=O)=O)c1	-100*
SMILES	aSyn 5UTR act
COc1cc(OC)cc(C(=O)O/N=C(\N)c2ccncc2)c1	-68*
CC(C)(C)Cc1nc(-c2ccccn2)no1	-99*
Cc1nc2ccc(-c3ccccc3)cc2o1	-79*
CCOc1ccc(-c2ccc(/C=C3/C(=N)N4C=CSC4=NC3=O)o2)c([N+](=O)[O-])c1	-72*
COc1ccc(/C=C/c2nc(-c3ccccc3O)n[nH]2)cc1	-74*
COC(=O)c1ccc(COc2ccc(C)cc2[N+](=O)[O-])o1	-130*
Cc1cccc(N2CCN(C(=O)CCCOc3ccccc3)CC2)c1C	-86*
Cc1nn(C)c(C)c1C(C)NC(=O)c1cc(COc2ccc(F)c(F)c2)on1 (stereo not drawn)	-68*
CCCSc1ccc2nc(-c3ccccc3)cn2c1	111
COc1ccc(C(CC(=O)c2ccccc2)S(=O)(=O)c2ccc(C)cc2)cc1 (stereo not drawn)	-186*
Oc1ccccc1-c1nnc(COc2ccccc2)o1	-88*
CCc1ccc(NC(=O)C2C3C=CC(C4CC34)C2C(=O)O)cc1 (stereo not drawn)	-74*
Cc1ccc(-c2nc3ccccc3n3nnnc23)cc1	-249*
COc1ccc(NC(=O)c2cc(Br)c(Br)s2)cn1	-69*
O=[N+]([O-])c1cccc(/C([O-])=C(/C(=S)Nc2ccccc2)[n+]2ccccc2)c1	-105*
Cc1nn(-c2ccccn2)c2c1-c1nc(N)ncc1CC2	-101*
Cc1cccc(Oc2nc(-c3ccccn3)nc3ccccc23)c1	-111*
CCCOc1ccc(C(=O)Nc2nc(C)c(Cc3ccc4c(c3)OCO4)s2)cc1	-68*
COc1ccc2nc3cc(Cl)ccc3c(Nc3cc(CN4CCCC4)c(O)c(CN4CCCC4)c3)c2n1	104
Cc1ccc(C(=O)N/N=C2\CCCc3ccccc32)c(C)c1	-161*
Cc1ccc2oc(-c3cccc(NC(=O)C4CCCO4)c3)nc2c1 (stereo not drawn)	-181*
COc1ccc(/C=N/NC(=S)Nc2ccccc2[N+](=O)[O-])cc1O	-131*
COC(=O)c1ccccc1NC(=O)/C=C/c1ccco1	-68*
Cn1c(C(=O)NCc2cccs2)cc2oc3ccccc3c21	-261*
CCOc1cc(-c2nc3ccccc3s2)ccc1O	-98*
SMILES	aSyn 5UTR act
CC(=O)c1ccccc1NC(=O)c1ccc2c(c1)NC(=O)C(C)S2 (stereo not drawn)	-135*
O=C(NCc1ccccc1)c1cccc(COc2cc(Cl)ccc2Cl)c1	-143*
O=[N+]([O-])c1cccc(/C=C/c2ccc3cccc(O)c3n2)c1	-82*
COc1cccc(C(=O)NCC(=O)N2CCC(C)CC2)c1	-115*
O=C(Nc1ccccc1Cl)c1cccc(COc2cc(Cl)ccc2Cl)c1	-120*
NCCCn1c(C(=O)c2cc(Cl)c(N)c(Cl)c2)c2ccc([N+](=O)[O-])cc2[n+]1[O-]	100
CCOC(=O)c1c(C)[nH]c(C(=O)CN2C(=O)NC3(CCCC3)C2=O)c1C	-67*
Cc1ccc(NCCC(=O)c2ccc(Cl)cc2)cc1C	-99*
COc1cccc(/C=N/NC(=O)NC2CCCCC2)c1O	-97*
CCSc1nc2ccccc2n1C(=O)/C=C\c1ccc(OC)c(OC)c1	-112*
COc1ccc(-c2ccc(-c3noc(C(C)C)n3)c(OC)n2)cc1	-96*
CCOC(=O)C1CCN(c2ncnc3c(C)csc23)CC1	-69*
O=C(NNc1ncnc2c1cnn2-c1cccc(Cl)c1)c1ccco1	-158*
